PubChem BioAssay
Unmarked numbers belong to inactive results. Activity calls are given as the source filed them. Cut-off read from the data, not from the text of the source, unless noted: active = inhibition above about 44%; inactive = the rest.

biological target: Steroidogenic factor 1 (Homo sapiens) (UniProt Q13285); assay: SF1 (NR5A1) inverse agonists, counter-screen for LRH-1 inverse agonist project, cell-based, luminescence, high throughput (AID 651614); conditions: cell-based SF1 luciferase reporter, at 3.6 µM, active compounds read high;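 note: cells cotransfected with StAR promoter reporter and SF1 expression vector; 0% = vehicle on cells with receptor and 100% = vehicle on cells lacking receptor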
Sequence (Q13285 whole entry, looked up): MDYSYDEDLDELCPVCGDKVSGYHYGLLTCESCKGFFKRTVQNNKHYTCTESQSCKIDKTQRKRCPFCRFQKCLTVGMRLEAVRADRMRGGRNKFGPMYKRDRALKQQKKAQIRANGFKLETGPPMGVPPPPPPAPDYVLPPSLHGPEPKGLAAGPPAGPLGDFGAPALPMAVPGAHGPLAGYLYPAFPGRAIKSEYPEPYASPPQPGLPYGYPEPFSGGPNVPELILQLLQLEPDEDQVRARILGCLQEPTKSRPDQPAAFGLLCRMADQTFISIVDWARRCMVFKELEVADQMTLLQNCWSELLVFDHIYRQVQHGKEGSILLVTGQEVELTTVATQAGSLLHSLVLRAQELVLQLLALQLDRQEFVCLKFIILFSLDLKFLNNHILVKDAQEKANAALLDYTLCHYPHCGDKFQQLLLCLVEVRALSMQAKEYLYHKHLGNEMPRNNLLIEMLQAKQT

Row | Compound | inhibition
1 | COc1ccc(OC)c(NC(=O)c2ccccc2NC(=O)c2ccco2)c1 | 47.3% (active)
2 | Cc1c(F)cccc1NS(=O)(=O)c1ccc(N2CCCC2=O)cc1 | 47.1% (active)
3 | CCOc1ccc(NC(=O)COC(=O)c2cc([N+](=O)[O-])ccc2N2CCOCC2)cc1 | 50.6% (active)
4 | COCc1cccc(-c2csc(C(C)(O)c3cccc(OC)c3)n2)c1 (stereo not given) | 29.1%
5 | O=C(CN(Cc1ccccc1)C(=O)CCl)c1cccc(Br)c1 | 51.8% (active)
6 | Cn1c(CN2CCN(c3cccc(Cl)c3)CC2)nc2ccccc21 | 36.9%
7 | Cc1cc(N2CCN(c3nc4ccccc4s3)CC2)n2ncnc2n1 | 54.6% (active)
8 | COc1ccc(S(=O)(=O)Nc2cc3c4c(oc3c3ccccc23)CCCC4=O)cc1 | 65.9% (active)
9 | CCCCCCCn1ccc(=N)cc1 | 77.7% (active)
10 | Cn1cccc1C(=O)OCC(=O)N1CCN(c2ccccc2)CC1 | 35%
11 | C=CC[n+]1c(/C=C2\C=Cc3cc(C)ccc3N2CC)ccc2ccccc21 | 95.5% (active)
12 | O=C(Nc1ccc(Nc2ccccc2)cc1)c1cc([N+](=O)[O-])ccc1Cl | 53.4% (active)
13 | O=C(N/N=C/c1ccc([N+](=O)[O-])s1)C(O)c1ccccc1 (stereo not given) | 62.2% (active)
14 | COc1ccc(NC(=O)CN2C(=O)NC3(CCCc4ccccc43)C2=O)c(OC)c1 (stereo not given) | 42%
15 | CCC(NC(=O)CCl)c1ccc(C)cc1 (stereo not given) | 53.9% (active)
16 | CC(=O)Nc1cc(-c2cccnc2)cn2c(-c3ccc(F)cc3)cnc12 | 40.5%
17 | COC(=O)c1ccc(NC(=O)CN2CCC(NC(=O)c3ccccc3F)CC2)cc1 | 44.1% (active)
18 | Cc1cc(NC(=O)CSc2nc3c(sc4ccccc43)c(=O)n2CCCN2CCOCC2)n[nH]1 | 44.2% (active)
19 | CN(C)c1nnnn1-c1cccc(Oc2ncc(C(F)(F)F)cc2Cl)c1 | 38.3%
20 | COc1ccc(CCNC(=O)COC(=O)Cc2ccccc2[N+](=O)[O-])cc1 | 61.4% (active)

Row | Compound | inhibition
21 | O=C(Nc1ccc(N2CCN(C(=O)c3ccccc3)CC2)cc1)c1ccc([N+](=O)[O-])o1 | 66.6% (active)
22 | N#CCCn1cc(/C=N/NC(N)=S)c(-c2ccc(-c3ccccc3)cc2)n1 | 48.6% (active)
23 | CC(=O)Nc1cc(-c2cccc(N)c2)cn2c(-c3ccc(C(C)=O)cc3)cnc12 | 36.5%
24 | CC(=O)Nc1ccc(-c2ccnc3c2CC(C(=O)NCc2ccco2)O3)cc1 (stereo not given) | 44.6% (active)
25 | CN(C)S(=O)(=O)c1cccc(C(=O)OCC(=O)Nc2ccc3c(c2)OCCO3)c1 | 52.3% (active)
26 | Cc1ccc2c(c1)Oc1ccc(NC(=O)CCl)cc1C(=O)N2 | 75.6% (active)
27 | CC(C)NC(=O)CN1CCN(C(=O)CCl)CC1 | 27.2%
28 | C/C=C/c1ccc(OCCOc2ccc(C=O)cc2OC)c(OC)c1 | 35.4%
29 | O=C(Nc1nc(-c2cccs2)cs1)c1ccc([N+](=O)[O-])o1 | 62.9% (active)
30 | COc1ccc(NC(=O)CSc2nnc(-c3ccccn3)n2N)cc1Cl | 49.4% (active)
31 | COc1cc(CNc2ccc(CNc3ncn[nH]3)cc2)ccc1OCC(=O)NC(C)(C)C | -3.26%
32 | CCOc1ccc(NC(=O)CSc2nc3[nH]ncc3c(=O)[nH]2)cc1 | 43.5% (active)
33 | CC(C(=O)OCC(=O)Nc1ccc2c(c1)OCO2)N1C(=O)c2ccccc2C1=O (stereo not given) | 48.2% (active)
34 | COc1ccc(Nc2nc(Nc3ccc(OC)cc3)nc(SC3=NCCS3)n2)cc1 | 53.4% (active)
35 | COc1ccc(NC(=O)COC(=O)/C=C/C(=O)OCC(=O)Nc2ccc(OC)c(Cl)c2)cc1Cl | 53.9% (active)
36 | COc1ccc(NC(=O)CS(=O)(=O)c2ccc(C)cc2)c(OC)c1 | 56% (active)
37 | CC(C)Cn1c(N)c(C(=O)NCC2CCCO2)c2nc3ccccc3nc21 (stereo not given) | 37.3%
38 | O=[N+]([O-])c1cnccc1Nc1ccc(F)cc1 | 55.2% (active)
39 | CCOc1ccc(CCNC(=O)COC(=O)Cc2c[nH]c3ccccc23)cc1OCC | 56.3% (active)
40 | CCC(=O)N1CCN(c2ccc(NC(=O)c3ccc([N+](=O)[O-])o3)cc2Cl)CC1 | 58.2% (active)

tested on: not listed separately; assay: VP16 transactivation reporter inhibitors, counter-screen for LRH-1 inverse agonist project, cell-based, luminescence, high throughput (AID 651615; in the data active = inhibition above about 33%); conditions: Gal4-VP16 luciferase reporter cells, at 3.6 µM, active compounds read high

Row | Compound | inhibition
41 | COc1ccc(OC)c(NC(=O)c2ccccc2NC(=O)c2ccco2)c1 | -1.48%
42 | Cc1c(F)cccc1NS(=O)(=O)c1ccc(N2CCCC2=O)cc1 | 3.58%
43 | CCOc1ccc(NC(=O)COC(=O)c2cc([N+](=O)[O-])ccc2N2CCOCC2)cc1 | -1%
44 | COCc1cccc(-c2csc(C(C)(O)c3cccc(OC)c3)n2)c1 (stereo not given) | 11.7%
45 | O=C(CN(Cc1ccccc1)C(=O)CCl)c1cccc(Br)c1 | -1.2%
46 | Cn1c(CN2CCN(c3cccc(Cl)c3)CC2)nc2ccccc21 | -12.9%
47 | Cc1cc(N2CCN(c3nc4ccccc4s3)CC2)n2ncnc2n1 | 50.3% (active)
48 | COc1ccc(S(=O)(=O)Nc2cc3c4c(oc3c3ccccc23)CCCC4=O)cc1 | -1.29%
49 | CCCCCCCn1ccc(=N)cc1 | 67.9% (active)
50 | Cn1cccc1C(=O)OCC(=O)N1CCN(c2ccccc2)CC1 | -18.1%
51 | C=CC[n+]1c(/C=C2\C=Cc3cc(C)ccc3N2CC)ccc2ccccc21 | 95.8% (active)
52 | O=C(Nc1ccc(Nc2ccccc2)cc1)c1cc([N+](=O)[O-])ccc1Cl | 9.35%
53 | O=C(N/N=C/c1ccc([N+](=O)[O-])s1)C(O)c1ccccc1 (stereo not given) | -11.9%
54 | COc1ccc(NC(=O)CN2C(=O)NC3(CCCc4ccccc43)C2=O)c(OC)c1 (stereo not given) | -6.1%
55 | CCC(NC(=O)CCl)c1ccc(C)cc1 (stereo not given) | -27.2%
56 | CC(=O)Nc1cc(-c2cccnc2)cn2c(-c3ccc(F)cc3)cnc12 | 0.11%
57 | COC(=O)c1ccc(NC(=O)CN2CCC(NC(=O)c3ccccc3F)CC2)cc1 | -4.8%
58 | Cc1cc(NC(=O)CSc2nc3c(sc4ccccc43)c(=O)n2CCCN2CCOCC2)n[nH]1 | -8.59%
59 | CN(C)c1nnnn1-c1cccc(Oc2ncc(C(F)(F)F)cc2Cl)c1 | -5.85%
60 | COc1ccc(CCNC(=O)COC(=O)Cc2ccccc2[N+](=O)[O-])cc1 | -6.51%

Row | Compound | inhibition
61 | O=C(Nc1ccc(N2CCN(C(=O)c3ccccc3)CC2)cc1)c1ccc([N+](=O)[O-])o1 | -9.49%
62 | N#CCCn1cc(/C=N/NC(N)=S)c(-c2ccc(-c3ccccc3)cc2)n1 | -9.84%
63 | CC(=O)Nc1cc(-c2cccc(N)c2)cn2c(-c3ccc(C(C)=O)cc3)cnc12 | -13.4%
64 | CC(=O)Nc1ccc(-c2ccnc3c2CC(C(=O)NCc2ccco2)O3)cc1 (stereo not given) | 24.2%
65 | CN(C)S(=O)(=O)c1cccc(C(=O)OCC(=O)Nc2ccc3c(c2)OCCO3)c1 | 10.7%
66 | Cc1ccc2c(c1)Oc1ccc(NC(=O)CCl)cc1C(=O)N2 | 16.8%
67 | CC(C)NC(=O)CN1CCN(C(=O)CCl)CC1 | 7.31%
68 | C/C=C/c1ccc(OCCOc2ccc(C=O)cc2OC)c(OC)c1 | 2.21%
69 | O=C(Nc1nc(-c2cccs2)cs1)c1ccc([N+](=O)[O-])o1 | -34.9%
70 | COc1ccc(NC(=O)CSc2nnc(-c3ccccn3)n2N)cc1Cl | 2.01%
71 | COc1cc(CNc2ccc(CNc3ncn[nH]3)cc2)ccc1OCC(=O)NC(C)(C)C | 15.7%
72 | CCOc1ccc(NC(=O)CSc2nc3[nH]ncc3c(=O)[nH]2)cc1 | -6.78%
73 | CC(C(=O)OCC(=O)Nc1ccc2c(c1)OCO2)N1C(=O)c2ccccc2C1=O (stereo not given) | -12.4%
74 | COc1ccc(Nc2nc(Nc3ccc(OC)cc3)nc(SC3=NCCS3)n2)cc1 | 4.27%
75 | COc1ccc(NC(=O)COC(=O)/C=C/C(=O)OCC(=O)Nc2ccc(OC)c(Cl)c2)cc1Cl | -16%
76 | COc1ccc(NC(=O)CS(=O)(=O)c2ccc(C)cc2)c(OC)c1 | -1.68%
77 | CC(C)Cn1c(N)c(C(=O)NCC2CCCO2)c2nc3ccccc3nc21 (stereo not given) | 1.28%
78 | O=[N+]([O-])c1cnccc1Nc1ccc(F)cc1 | 9.14%
79 | CCOc1ccc(CCNC(=O)COC(=O)Cc2c[nH]c3ccccc23)cc1OCC | -0.69%
80 | CCC(=O)N1CCN(c2ccc(NC(=O)c3ccc([N+](=O)[O-])o3)cc2Cl)CC1 | -21.9%
